Screening results (PubChem BioAssay)
In the library only some 19% were active in any assay of this set; here they are far more common.
HT1080 IDH1KD tx: qHTS for induction of synthetic lethality in tumor cells producing 2HG: qHTS for the HT-1080-IDH1KD cell line; 360,000 compounds, 2% hits; HT-1080 IDH1 knockdown viability, ATP luminescence, 48 h; Potency, µM (doses to about 46.1 µM), actives largely listed as cytotoxic
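HT-1080-IDH1KD cells (IDH1 knocked down), 750/well in RPMI with 5% FBS, treated with compound 48 h at 37 degrees C. Viability by CellTiter-Glo luminescence, normalised to DMSO and no-cell wells; concentration-response curves classed.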
TDP1 cell CPT: qHTS for Inhibitors of human tyrosyl-DNA phosphodiesterase 1 (TDP1): qHTS in cells in presence of CPT | chicken DT40 Tdp1-/-;hTDP1 cells + 20 nM CPT, ATP luminescence, 48 h | Potency, µM (doses to about 46.2 µM), actives largely listed as inhibitors | 420,000 compounds, 12% hits | AID 686979, 2013; also: nearly all actives have a fitted effect of over 55% in size
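Chicken DT40 Tdp1-/- cells stably complemented with human TDP1 were seeded at 400 cells/well in medium containing 20 nM camptothecin, exposed to pin-transferred compounds, and grown at 37 °C for at least 48 hr. Viability was read as ATP luminescence.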
IL1B secr inh: qHTS for Inhibitors of Inflammasome Signaling: IL-1-beta AlphaLISA Primary Screen; 360,000 compounds, 4.7% hits; activity change, % at 57.5 µM; AID 743279, 2014; THP-1 LPS/ATP IL-1B secretion, AlphaLISA, 16 h; stronger effect = lower value; in the data active = activity change below about -50%; inconclusive = mostly about -30% to -49%
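Secreted IL-1B measured by AlphaLISA bead assay after 16 h compound exposure of THP-1 cells; compounds (final up to 57.5 uM) added 1 h before LPS (250 ng/mL) and ATP (1.25 mM) stimulation; lower signal means less secretion.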
DT40 TDP1 no CPT: qHTS for Inhibitors of human tyrosyl-DNA phosphodiesterase 1 (TDP1): qHTS in cells in absence of CPT; DT40 Tdp1-/- hTDP1 cells, no CPT, ATP luminescence, 48 h; Potency, µM (series often up to 46.2 µM), most hits filed as inhibitors; 420,000 compounds, 15% hits; AID 686978, 2013; also: nearly all actives have a fitted effect of over 55% in size
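Luminescent ATP content (CellTiter-Glo) served as the growth readout. Knockout chicken DT40 cells expressing human TDP1 were exposed to compounds without camptothecin for a minimum 48 hr at 37 °C.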
HT1080-NT tox: qHTS for induction of synthetic lethality in tumor cells producing 2HG: qHTS for the HT-1080-NT fibrosarcoma cell line; Potency, µM (top dose mostly 46.1 µM), hits mostly cytotoxic; 360,000 compounds, 1.6% hits; HT-1080-NT fibrosarcoma viability, CellTiter-Glo ATP luminescence, 48 h;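 also: NT is the 2HG producing partner of a matched IDH1 knockdown line; nearly all actives have a fitted effect of over 55% in size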
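750 cells/well, RPMI + 5% FBS; 2 h settle, compound pin-transfer, 48 h at 37 degrees C. CellTiter-Glo 10 min RT, luminescence. Normalized to DMSO and media-only wells.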
ELG1 repair inh: qHTS screen for small molecules that inhibit ELG1-dependent DNA repair in human embryonic kidney (HEK293T) cells expressing luciferase-tagged ELG1; HEK293T ELG1-luciferase reporter, luminescence, 16 h; DNA damage induced by 5-fluorouridine; Potency, µM (doses to about 46.1 µM), actives largely listed as inhibitors; 330,000 compounds, 2.3% hits; AID 504467, 2011; also: nearly all actives have a fitted effect of over 55% in size
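Overnight (16 hr) co-exposure of 2,000 cells/well to 5-fluorouridine and compound at 37 °C preceded detection. Luciferase was quantified via ONE-Glo luminescence; loss of signal denotes inhibition.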
Numbers stand for hits; i = inactive; ? = inconclusive; nt = not tested or not shown; [ ] = dose if it differs, or a comment. Unless noted, calls follow the shape of the dose curve; as a rule, active = well fitted curve in the direction sought with a large enough effect; inconclusive = small, poorly fitted or top-dose-only effect, or another doubt; inactive = no such curve, though single readings can be large; an effect the other way counts as inactive or inconclusive.

SMILES	HT1080 IDH1KD tx	TDP1 cell CPT	IL1B secr inh	DT40 TDP1 no CPT	HT1080-NT tox	ELG1 repair inh
CC(C)(C)c1cc(C(=O)NNC(=O)c2ccc(Cl)cc2)no1	i	i	i	i	i	i
OC1(c2ccccc2)CN(c2ccccc2)C2=[N+]1CCS2 (stereo not drawn)	i	?	-66	i	i	i
C[C@@H]1CN(Cc2nnnn2CC(=O)NCCCn2cccn2)C[C@H](C)O1	i	i	i	i	i	nt
C=Cc1ccc(Cn2c(=O)n(CCCOC)c(=O)c3sccc32)cc1	i	?	-88.0	?	i	20.6µM
O=C(/C=C/c1ccc([N+](=O)[O-])cc1)N1CCN(Cc2ccccc2)CC1	i	?	i	?	i	i
COc1cccc(-c2cc(C(=O)NN3CCOCC3)c3ccccc3n2)c1	i	?	i	4.6µM	i	i
Cc1cccc(N/N=C(\C(N)=O)C2=NC(C)(C)Cc3ccccc32)c1	?	?	i	26µM	?	i
CC1(C(=O)NCc2ccc(Cl)cc2)CCN1C(=O)c1cccc(F)c1 (stereo not drawn)	i	?	i	?	i	nt
CN1CCc2c(sc(NC(=O)Cc3ccccc3)c2C#N)C1	i	i	i	i	i	i
CC1(C(=O)O)CCCN1C(=O)c1ccc(Cl)cc1Cl (stereo not drawn)	?	?	i	i	i	nt
COc1ccc(-c2nc3scc(CCNS(=O)(=O)c4ccc5c(c4)OCCO5)n3n2)cc1OC	nt	?	nt	21µM	nt	nt
Cc1ccc2cc(C)c(SCC(=O)Nc3ccc(S(=O)(=O)N4CCCC4)cc3)nc2c1	i	?	i	?	i	?
CCN1C(=O)/C(=C\c2nc3ccccc3c(=O)n2CC)c2ccccc21	i	16µM	-86	29µM	i	?
Cc1ccc(Oc2ccc(C(=O)NCc3ccncc3)cc2)cc1	?	?	-51	23µM	?	?
NS(=O)(=O)c1ccc(NC(=S)N2CCN(Cc3ccc(Cl)c(Cl)c3)CC2)cc1	i	?	-72.3	?	i	?
COc1ccc(NC(=O)CSCC(=O)Nc2nnc(C)s2)cc1	i	i	i	i	i	i
N#Cc1cc2cc3c(cc2nc1SCC(=O)N1CCCC1)OCCO3	i	i	i	i	i	?
O=C(NCCOCCn1c(=O)oc2ccccc21)Nc1ccc(F)cc1	nt	16.4µM	nt	?	nt	nt
CCOC(=O)C(=CNc1cc(C(F)(F)F)ccc1N1CCOCC1)C(=O)OCC	i	?	-53.0	16.4µM	i	?
CC1CCCN(C(C(=O)Nc2ccc3c(c2)OCO3)c2ccccc2)C1 (stereo not drawn)	i	15µM	i	16µM	i	i
CCCCCCCCCCOC(=O)C[N+](C)(C)C/C=C(/C)Cl	i	8.2µM	?	3.7µM	i	i
CC(C)(C)/C(O)=C(/C#N)c1nc2ccccc2[nH]1	i	?	i	?	i	23.1µM
COc1ccc(Cc2nnc(N/N=C(\C)c3ccccc3)[nH]c2=O)cc1OC	i	i	i	i	i	i
CC(=O)Nc1cc(-c2ccc(C(=O)N3CCOCC3)cc2)cn2c(-c3cccc(C(C)=O)c3)cnc12	i	?	?	14.6µM	i	nt
Cc1ccc2cc(CNC(C)(C)C)c(=O)[nH]c2c1	i	i	i	i	i	?
SMILES	HT1080 IDH1KD tx	TDP1 cell CPT	IL1B secr inh	DT40 TDP1 no CPT	HT1080-NT tox	ELG1 repair inh
CCCCCCCCCCC/C=C\C/C=C\CCCC(=O)O	nt	i[4.12 µM]	nt	i[4.12 µM]	nt	nt
CCOC(=O)NNc1ccccc1	3.7µM	i	i	i	4.1µM	?
CC(=O)c1cc(CC(=O)N2CCc3c([nH]c4ccccc34)C2c2ccccn2)cs1 (stereo not drawn)	i	?	i	?	i	i
C=C(CC[C@]12OC(C(=O)O)C(O)(C(=O)O)C(C(=O)O)(O1)C(OC(=O)/C=C/[C@@H](C)C[C@@H](C)CC)C2O)[C@@H](OC(C)=O)[C@H](C)Cc1ccccc1 (stereo partly drawn)	nt	8.91µM	nt	7.94µM	nt	nt
Cc1ccc(C(C[N+](=O)[O-])c2c(-c3ccccc3O)[nH][nH]c2=O)cc1 (stereo not drawn)	9.2µM	3.3µM	-102	2.9µM	?	i
COc1ccccc1CCNC(=O)CCc1c(C)c2cc3c(C)c(C)oc3cc2oc1=O	nt	18µM	nt	16µM	nt	nt
O=C(O)Cc1sc(N/N=C\c2ccccc2)nc1-c1ccccc1	i	i	i	23µM	i	i
CCOC(=O)/C=C1\CN(Cc2cc(OC)c(OC)c(OC)c2)S(=O)(=O)c2ccc(C(F)(F)F)cc21	i	23µM	i	12µM	i	?
Cc1ccc(C(=O)COC(=O)CCCC(=O)Nc2cc(C(F)(F)F)ccc2Cl)cc1C	i	?	i	?	i	i
CC1=C(C(=O)Nc2cccnc2)C(c2ccccc2)n2nc(SCc3ccccc3Cl)nc2N1 (stereo not drawn)	nt	i	nt	i	nt	nt
COc1cccc(S(=O)(=O)N(C)C[C@H]2OCc3cnnn3CCCC(=O)N([C@H](C)CO)C[C@@H]2C)c1	i	i	i	i	i	nt
O=C1CNC(=S)N1Cc1cccc(Cl)c1	i	i	i	i	i	i
CC(=O)Nc1ccc(S(=O)(=O)Nc2ccc(Nc3ccccc3)cc2)cc1	i	?	i	i	i	i
COc1ccc(Nc2nnc(SCC(=O)N(CC(C)C)C3CCS(=O)(=O)C3)s2)cc1 (stereo not drawn)	i	?	i	18µM	i	nt
CCOc1ccc(-n2nnnc2SCC(=O)Nc2cccc(O)c2)cc1	i	?	i	?	i	?
Cc1nc2ccc(NC(=O)N(C)c3ccccc3)cc2s1	i	i	i	i	i	?
CCOc1ccccc1C1NC(=O)NC(C)=C1C(=O)OCc1ccccc1 (stereo not drawn)	i	i	i	?	i	i
O=C(CCS(=O)(=O)c1cccs1)N1CCN(c2ccc(F)cc2)CC1	i	i	i	i	i	?
CCCCn1c(=O)c(Cc2ccccc2)c(O)c2ccccc21	i	i	i	i	i	i
CNc1ccc(Br)cc(C(=O)/C=C/c2cc(OC)ccc2OC)c1=O	?	20.6µM	-99.4	10.3µM	?	?
Nc1nc(N)c2[nH]cnc2n1	?	6.5µM	i	8.2µM	?	nt
